The results in this text go back to PubChem BioAssay (NCI).

Each structure is given as a SMILES string. The panel holds about 79,000 compounds, 15% with a hit somewhere; the sample as a whole holds those more often. Unmarked numbers belong to inactive results. The source made the active and inactive calls. No stated cut-off is given here; in the data, active means growth inhibition above about 70%; inactive means the rest.

A short description of test [1]: NCI Yeast Anticancer Drug Screen. Data for the rad50 strain (AID 155).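 Further: 0% = growth of vehicle-only cultures of the same strain.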 The following applies: S. cerevisiae rad50 strain growth inhibition, stronger effect = higher value. In short, it runs like this:
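DNA repair mutant yeast, compound exposure, growth read-out; inhibition is taken relative to vehicle.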

Test [2] can be described thus: NCI Yeast Anticancer Drug Screen. Data for the mec2-1 strain (AID 157). The following applies: S. cerevisiae mec2-1 strain, stronger effect = higher value. The essentials:
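mec2-1 yeast strain, carrying an alteration in DNA damage repair or cell cycle control, was exposed to compounds; growth inhibition was measured relative to vehicle-treated controls.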

Test [3] in a line: NCI Yeast Anticancer Drug Screen. Data for the sgs1 mgt1 strain (AID 161).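 Further: 0% = growth of cultures given vehicle only.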 The following applies: S. cerevisiae sgs1 mgt1 strain, stronger effect = higher value. In short, it runs like this:
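Yeast cells carrying a defined DNA-repair defect were exposed to test compounds. Growth inhibition was measured relative to vehicle-treated controls.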

The nature of test [4]: NCI Yeast Anticancer Drug Screen. Data for the cln2 rad14 strain (AID 165).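 Further: 0% = growth equal to vehicle treated cultures.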 The following applies: S. cerevisiae cln2 rad14 strain, stronger effect = higher value. In short, it runs like this: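 Yeast carrying cln2 and rad14 alterations (cell cycle control and DNA damage repair) were exposed to compounds. Growth inhibition was measured against vehicle-treated controls.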
Test [5] can be described thus: NCI Yeast Anticancer Drug Screen. Data for the bub3 strain (AID 167). The following applies: S. cerevisiae bub3 mutant strain, stronger effect = higher value. The essentials: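 In this screen, a yeast mutant lacking normal mitotic checkpoint function is challenged with compound. Relative growth versus vehicle gives the inhibition value.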
The nature of test [6]: NCI Yeast Anticancer Drug Screen. Data for the mlh1 rad18 strain (AID 175). Particulars: S. cerevisiae mlh1 rad18 strain growth inhibition, stronger effect = higher value. In short, it runs like this:
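Growth inhibition of the yeast strain was measured after compound exposure and expressed relative to vehicle-treated controls. The strain carries defined defects in DNA damage repair.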

Setting [7] is: at 5.0 µM (retest, dose inferred, filed as 0.5).
The mark [8] stands for this setting: at 50.0 µM (retest, dose inferred, filed as 5.0).

In the case of `CC(=O)OC1COC(n2nnc(C#N)c2C#N)C(OC(C)=O)C1OC(C)=O` (configuration not stated), the growth inhibition in test [1] (setting [7]) is 4%; in test [1] (setting [8]), 9%; in test [1] (at 50.0 µM), 93.7% (active); in test [2] (setting [7]), -7%; in test [2] (setting [8]) it was 2%; in test [2] (at 50.0 µM), 82.4% (active). Moreover, the growth inhibition was 1% in test [3] (setting [7]); 4% in test [3] (setting [8]); 94.7% (active) in test [3] (at 50.0 µM); 3% in test [4] (setting [7]); 4% in test [4] (setting [8]); 83% (active) in test [4] (at 50.0 µM). The growth inhibition was 1% in test [5] (setting [7]); 4% in test [5] (setting [8]); 89.3% (active) in test [5] (at 50.0 µM); 0% in test [6] (setting [7]); 27% in test [6] (setting [8]); 91.8% (active) in test [6] (at 50.0 µM).

In the case of `Oc1ccc2c(c1)OCC1c3ccccc3OC21` (configuration not stated), the growth inhibition is 24% in test [1] (setting [7]); 71% (active) in test [1] (setting [8]); 76.7% (active) in test [1] (at 50.0 µM); 38% in test [2] (setting [7]); 78% (active) in test [2] (setting [8]); 64.3% in test [2] (at 50.0 µM). In addition, the growth inhibition in test [3] (setting [7]) is 28%; in test [3] (setting [8]), 73% (active); in test [3] (at 50.0 µM) it was 66.3%; in test [4] (setting [7]), 23%; in test [4] (setting [8]), 56%; in test [4] (at 50.0 µM), 50.1%. Further, the growth inhibition is 37% in test [5] (setting [7]); 89% (active) in test [5] (setting [8]); 75% (active) in test [5] (at 50.0 µM); 50% in test [6] (setting [7]); 88% (active) in test [6] (setting [8]); 76.7% (active) in test [6] (at 50.0 µM).

Turning to `CCCCCCN(S(=O)(=O)c1ccc([N+](=O)[O-])cc1)S(=O)(=O)c1ccc([N+](=O)[O-])cc1`, the growth inhibition in test [1] (setting [7]) is 23%; in test [1] (setting [8]) it was 48%; in test [1] (at 50.0 µM) it was 66.8%; in test [2] (setting [7]), -105%; in test [2] (setting [8]), 51%; in test [2] (at 50.0 µM), 73.7% (active). Further, the growth inhibition in test [3] (setting [7]) is 8%; in test [3] (setting [8]), 48%; in test [3] (at 50.0 µM), 71.3% (active); in test [4] (setting [7]) it was 8%; in test [4] (setting [8]), 55%; in test [4] (at 50.0 µM), 68.7%. In addition, the growth inhibition was 32% in test [5] (setting [7]); 50% in test [5] (setting [8]); 56.9% in test [5] (at 50.0 µM); 18% in test [6] (setting [7]); 48% in test [6] (setting [8]); 73.8% (active) in test [6] (at 50.0 µM).

Consider `CCCCCCCC/C=C\CCCCCCCC(=O)OCCCCC`, for which the growth inhibition was -7% in test [1] (setting [7]); 2% in test [1] (setting [8]); 15.6% in test [1] (at 50.0 µM); -5% in test [2] (setting [7]); 0% in test [2] (setting [8]); 13.8% in test [2] (at 50.0 µM). The growth inhibition was -2% in test [3] (setting [7]); 18% in test [3] (setting [8]); 17.2% in test [3] (at 50.0 µM); -8% in test [4] (setting [7]); -10% in test [4] (setting [8]); 60.8% in test [4] (at 50.0 µM). Besides, the growth inhibition in test [5] (setting [7]) was -6%; in test [5] (setting [8]), -8%; in test [5] (at 50.0 µM), 40.5%; in test [6] (setting [7]), 15%; in test [6] (setting [8]) it was 11%; in test [6] (at 50.0 µM), 33.6%.

As for `COC(=O)c1ccccc1C(=O)c1cc(OC)c2c(c1OC)CCCC2`, the growth inhibition was -2% in test [1] (setting [7]); 59% in test [1] (setting [8]); 90.8% (active) in test [1] (at 50.0 µM); 0% in test [2] (setting [7]); 64% in test [2] (setting [8]); 94.5% (active) in test [2] (at 50.0 µM). For the same molecule, the growth inhibition in test [3] (setting [7]) is 5%; in test [3] (setting [8]) it was 63%; in test [3] (at 50.0 µM), 75.5% (active); in test [4] (setting [7]), -69%; in test [4] (setting [8]) it was 23%; in test [4] (at 50.0 µM) it was 47.6%. The growth inhibition in test [5] (setting [7]) is 3%; in test [5] (setting [8]), -45%; in test [5] (at 50.0 µM), 77% (active); in test [6] (setting [7]), 3%; in test [6] (setting [8]) it was 24%; in test [6] (at 50.0 µM), 82.9% (active).

As for `ClC(Cl)(Cl)C1OCOC(C(Cl)(Cl)Cl)O1` (configuration not stated), the growth inhibition was 20% in test [1] (setting [7]); 98% (active) in test [1] (setting [8]); 99.2% (active) in test [1] (at 50.0 µM); 17% in test [2] (setting [7]); 99% (active) in test [2] (setting [8]); 99.2% (active) in test [2] (at 50.0 µM). The growth inhibition was 11% in test [3] (setting [7]); 99% (active) in test [3] (setting [8]); 99.3% (active) in test [3] (at 50.0 µM); 24% in test [4] (setting [7]); 99% (active) in test [4] (setting [8]); 99.3% (active) in test [4] (at 50.0 µM). In addition, the growth inhibition in test [5] (setting [7]) is 3%; in test [5] (setting [8]) it was 98% (active); in test [5] (at 50.0 µM) it was 99.3% (active); in test [6] (setting [7]), 33%; in test [6] (setting [8]), 99% (active); in test [6] (at 50.0 µM), 99.3% (active).

Turning to `CC(=O)N(O)c1ccc2c(c1)Cc1cc(F)ccc1-2`, the growth inhibition in test [1] (setting [7]) was 75% (active); in test [1] (setting [8]), 37%; in test [1] (at 50.0 µM), 97% (active); in test [2] (setting [7]), 34%; in test [2] (setting [8]), 29%; in test [2] (at 50.0 µM), 94% (active). The growth inhibition in test [3] (setting [7]) is 65%; in test [3] (setting [8]) it was 35%; in test [3] (at 50.0 µM) it was 97.1% (active); in test [4] (setting [7]) it was 45%; in test [4] (setting [8]) it was 21%; in test [4] (at 50.0 µM), 92.5% (active). For the same molecule, the growth inhibition is -14% in test [5] (setting [7]); 80% (active) in test [5] (setting [8]); 97.8% (active) in test [5] (at 50.0 µM); 49% in test [6] (setting [7]); 57% in test [6] (setting [8]); 96.5% (active) in test [6] (at 50.0 µM).

Consider `O=C1C(Cl)=CC(=NCl)C=C1Cl`, for which the growth inhibition in test [1] (setting [7]) was 59%; in test [1] (setting [8]) it was 83% (active); in test [1] (at 50.0 µM) it was 89.1% (active); in test [2] (setting [7]), 53%; in test [2] (setting [8]), 91% (active); in test [2] (at 50.0 µM), 91% (active). Also, the growth inhibition in test [3] (setting [7]) was 27%; in test [3] (setting [8]), 98% (active); in test [3] (at 50.0 µM), 91.9% (active); in test [4] (setting [7]), 47%; in test [4] (setting [8]), 100% (active); in test [4] (at 50.0 µM), 85% (active). The growth inhibition is 84% (active) in test [5] (setting [7]); 95% (active) in test [5] (setting [8]); 89.8% (active) in test [5] (at 50.0 µM); 28% in test [6] (setting [7]); 86% (active) in test [6] (setting [8]); 89% (active) in test [6] (at 50.0 µM).

For `CCCCCCN(CCCCCC)P(=O)(N1CC1C)N1CC1C` (configuration not stated), the growth inhibition in test [1] (setting [7]) is -2%; in test [1] (setting [8]), 99% (active); in test [1] (at 50.0 µM), -11.6%; in test [2] (setting [7]) it was -5%; in test [2] (setting [8]), 99% (active); in test [2] (at 50.0 µM) it was 32.4%. Further, the growth inhibition in test [3] (setting [7]) is -3%; in test [3] (setting [8]), 33%; in test [3] (at 50.0 µM) it was 10.1%; in test [4] (setting [7]), 3%; in test [4] (setting [8]) it was 99% (active); in test [4] (at 50.0 µM), -7.75%. For the same molecule, the growth inhibition in test [5] (setting [7]) is 7%; in test [5] (setting [8]), 99% (active); in test [5] (at 50.0 µM), 81.2% (active); in test [6] (setting [7]) it was -2%; in test [6] (setting [8]) it was 99% (active); in test [6] (at 50.0 µM), 24.9%.
